This passage reports fluorescence intensity results from PubChem BioAssay AID624483 (NMMLSC, 2012).

The whole screen tested about 360,000 compounds, of which about 11,000 (3.1%) were called active. Not shown: some 2% with an inconclusive outcome. The full list was thinned out, with actives kept by preference. Unmarked numbers belong to inactive results. Cut-off read from the data, not from the text of the source: active = fluorescence intensity above about 16000; inconclusive = no clear call, values can overlap the other calls; inactive = below that.

The test in a line: counter-screen for toxin protease inhibitors: compound fluorescence, primary screen, artefact control for toxin protease inhibitor project, biochemical, multiplex microsphere, HTS (AID 624483). To be noted: compound autofluorescence counterscreen, microsphere flow cytometry; hits give high values. On the technique in general: The purpose of a counterscreen is to sort out artefacts and off-target activity.
For `C=CCc1ccc(OCCOc2cccc(/C=N/n3cnnc3)c2)c(OC)c1`, the fluorescence intensity was 2600. On to `CC1(C)CC(=O)C2=C(C1)N=C1SCCC(=O)N1C2c1ccc(C(F)(F)F)cc1` (centres undefined), for which the fluorescence intensity is 22500 (active). As for `CC(=O)Nc1cncc(-c2ccccc2CO)n1`, the figure is 3670; as for `Cc1cccc(CN2CCN(C3CN(Cc4ccccc4)S(=O)(=O)C3)CC2)c1` (centres undefined), 5880; as for `O=C(c1ccc(C(F)(F)F)cc1)N1CCC(=O)N([C@H](COCc2ccccc2)Cc2ccccc2)CC1`, 5850. As for `CCn1c(CSc2ncccn2)nnc1SCC(=O)N1c2ccccc2CC1C` (centres undefined), the fluorescence intensity is 23500 (active). In the case of `Cn1cnnc1Sc1ccc(S(C)(=O)=O)cc1[N+](=O)[O-]`, the fluorescence intensity was 3290. Consider `O=c1cc(C(F)(F)F)[nH]c(=O)n1C1CCCCC1`, for which the fluorescence intensity is 24200 (active). Turning to `CC(=O)N1CCN(Cc2cc(=O)oc3cc(C)ccc23)CC1`, the fluorescence intensity is 5400. Turning to `COc1cccc(C(=O)OCc2cc(=O)oc3c(C)c(C)ccc23)c1OC`, the fluorescence intensity was 5450. Take `Cc1nc(SC(C)C)[nH]c(=O)c1Cc1ccccc1`: the fluorescence intensity is 23800 (active). Regarding `O=c1[nH][nH]c2c1[C@H](c1ccc(Cl)cc1)O[C@H](CCc1ccccc1)C2`, the fluorescence intensity is 5920. Take `O=C(CCCN1C(=O)c2ccccc2C1=O)Oc1ccc(Cl)cc1`: the fluorescence intensity is 2140. As to `Cc1ccc(-n2c(O)c(C=NCC3CCCO3)c(=O)[nH]c2=O)c(C)c1` (centres undefined), the fluorescence intensity was 6540. As to `CC(=O)c1cccc(-c2cnc3c(NC=O)cc(-c4ccc(N5CCN(C)CC5)cc4)cn23)c1`, the fluorescence intensity is 3240. For the compound `Cn1c(-c2ccc(F)cc2)cnc1SCC(=O)NCc1ccco1`, the fluorescence intensity was 9840. `CCc1nc2oc3ccccc3c(=O)c2c(=O)n1Cc1ccc(OC)cc1`: the fluorescence intensity is 17100 (active). For the compound `COc1cccc(N2CCN(C(=O)Nc3ccc4c(c3)NC(=O)CO4)CC2)c1`, the fluorescence intensity was 19600 (active).

Turning to `CCn1c(SCC(=O)Nc2sc(C)c(C)c2C#N)nnc1C1CC1`, the fluorescence intensity was 4370. `O=C(COc1ncnc2ccccc12)NC(=O)NCc1ccccc1`: the fluorescence intensity was 16500 (active). Consider `O=C(OC1CC2CC1[C@H]1CCCCN1C2=O)N1CCOCC1` (some centres undefined), for which the fluorescence intensity was 5270.

For the compound `CCCc1nnc(SCC(=O)Nc2ccc(C(=O)OCC)cc2)o1`, the fluorescence intensity is 3670. For `Clc1ccccc1Nc1nc(NCc2cccs2)nc2ccsc12`, the fluorescence intensity is 2970. Regarding `CCc1nc2c(OCc3ccc(C(=O)OC)cc3)cccn2c1N(C)C(=O)C(C)C`, the fluorescence intensity is 3990. `Cc1ccc(C2SCC(=O)N2c2ccccc2)cc1` (centres undefined): the fluorescence intensity is 3540. For `CN(C)C(=O)CSc1n[nH]c(-c2ccco2)n1` the value was 2630; for `C[N+](C)(C)CCNC(=O)c1c[nH]c2ccccc12`, 5520; for `Cn1c(=O)c2c(nc(CN3CCOCC3)n2Cc2ccccc2)n(C)c1=O`, 9090.

Take `Cc1cccc(CCNS(=O)(=O)c2ccc(S(=O)(=O)NC3CCCC3)cc2)c1`: the fluorescence intensity was 23700 (active). Turning to `CN(Cc1ccc2nsnc2c1)Cc1nc(Cc2cccc(F)c2)no1`, the fluorescence intensity was 4550. In the case of `Cc1ccc(S(=O)(=O)NCCC(c2ccccc2)c2ccccc2)cc1C(=O)O`, the fluorescence intensity is 3790.

`O=C(/C=C/NNC(=O)c1cccc(Br)c1)c1ccccc1`: the fluorescence intensity is 3590. Regarding `Cc1ccc(N(Cc2cc(=O)[nH]c3ccccc23)C(=O)CCl)cc1`, the fluorescence intensity is 3750. On to `Cc1c(C(=O)Nc2ccccc2Cl)oc2ccc(S(=O)(=O)N3CCC4(CC3)OCCO4)cc12`, for which the fluorescence intensity was 22400 (active).

Turning to `COc1ccc(/C=N/Nc2nc(-c3ccc(C)cc3)c(C#N)c(=O)[nH]2)cc1`, the fluorescence intensity was 3690.

As to `CC(=O)Nc1ccccc1C(=O)OCC(=O)c1cccc2ccccc12`, the fluorescence intensity is 4440. As to `CC(C)(C)NC(=O)NC(=O)COC(=O)Cc1c(F)cccc1Cl`, the fluorescence intensity is 4470.

As for `Cn1c(SCc2ccc(F)cc2)nnc1-c1ccncc1`, the fluorescence intensity was 4260. In the case of `Cc1ccc(C(=O)OCC(=O)NCc2ccc3c(c2)OCO3)s1`, the fluorescence intensity was 3100.

In the case of `Cc1cccc(Nc2ccccc2C(=O)NCc2ccco2)c1C`, the fluorescence intensity was 3190. In the case of `COc1ccc(-c2cc(NC=O)c3ncc(-c4cccc(C(=O)N(C)C)c4)n3c2)c(OC)c1`, the fluorescence intensity is 3580.

With `COc1ccccc1-n1ccnc1SCC(=O)NC(C)(C)C`, the fluorescence intensity is 3990.

For `CC(C)(C)C(=O)c1c(N)[nH]c(C(=O)c2ccccc2)c1-c1ccc(F)cc1`, the fluorescence intensity was 4830. As to `CC1=CC(=NNS(=O)(=O)c2ccc([N+](=O)[O-])cc2)CC(C)(C)C1`, the fluorescence intensity is 3700.

For `CC(C)C[C@@H](N)c1nnc(SCC(=O)c2ccc(Cl)cc2)o1`, the fluorescence intensity is 9640. `Cc1ccc(-n2c(Cc3cccs3)nnc2SCC(=O)OC(C)C)cc1`: the fluorescence intensity is 23800 (active). For the compound `CCn1c(SCC(=O)NCC2CCCO2)nc2cc(S(=O)(=O)N3CCCCC3)ccc21` (centres undefined), the fluorescence intensity was 3450. For `CCOC(=O)Cc1csc(SCC(=O)NC(C)C23CC4CC(CC(C4)C2)C3)n1` (centres undefined) the value was 9570; for `COc1ccc(OC)c(NC(=O)Cc2cccs2)c1`, 3820. As to `COc1cccc(C(=O)NNC(=O)c2ccccc2Br)c1`, the fluorescence intensity was 16700 (active).

Consider `Cc1nn(-c2ccccc2)c(C)c1NC(=O)CCl`, for which the fluorescence intensity was 2020. On to `NS(=O)(=O)c1ccc(CCNC(=O)COC(=O)COc2cccc(C(F)(F)F)c2)cc1`, for which the fluorescence intensity was 4060. As for `Cc1ccc(NC(=O)C(C)Sc2nnc(C3CC3)n2C2CC2)cc1S(=O)(=O)N1CCOCC1` (centres undefined), the fluorescence intensity is 3820.

Regarding `CNc1cc(-c2c(OC)cccc2OC)ncn1`, the fluorescence intensity is 3890. With `COc1cccc(CNC(=O)c2cccnc2Sc2ccc(Cl)cc2)c1`, the fluorescence intensity is 5920. In the case of `CNc1cnc(-c2cc(OC)c(OC)c(OC)c2)cn1`, the fluorescence intensity is 3800. With `Nc1nc(SCCOc2ccccc2)n[nH]1`, the fluorescence intensity was 6950. As to `COc1ccc(/C=C/C(=O)Nc2c(C)nn(C)c2C)cc1COc1ccc(Br)cc1`, the fluorescence intensity is 8730. As for `CC(=O)Nc1cccc(-c2cc(NC(C)=O)c3ncc(-c4ccccc4)n3c2)c1`, the figure is 3750.

With `O=C(CC[C@H]1O[C@@H](n2ccc(=O)[nH]c2=O)[C@H](O)[C@@H]1O)N[C@H](Cc1ccccc1)C(=O)NCCCN1CCCC1=O`, the fluorescence intensity is 4310. `CCOC(=O)C1(C)CCCN(C(=O)c2cccc(Cl)c2)C1` (centres undefined): the fluorescence intensity is 3450.

With `Cc1cc(N2C(=O)c3ccc(C(=O)NCc4ccccc4)cc3C2=O)no1`, the fluorescence intensity is 17400 (active). Consider `OC(c1nnc(-c2ccccc2)o1)c1cccs1` (centres undefined), for which the fluorescence intensity is 4160.

With `Cn1c2c(c(=O)n(C)c1=O)[C@@H]1c3c(ccc4ccccc34)OC[C@@H]1CO2`, the fluorescence intensity was 3510. In the case of `Cc1ccc(NC2=NC(c3ccccc3)n3c(nc(C)cc3=O)N2)cc1` (centres undefined), the fluorescence intensity was 3910. Take `COc1ccc(-c2cc(NC(C)=O)c3ncc(-c4cc(OC)c(OC)c(OC)c4)n3c2)cn1`: the fluorescence intensity was 2720. As to `COc1ccc(OC)c(NC(=O)CC(Cc2ccccc2OC)C(=O)O)c1` (centres undefined), the fluorescence intensity is 21100 (active). For `O=C(N1CCOCC1)N1CCOCC1` the value was 21400 (active); for `C[C@@H]1NC(=O)[C@@]2(C)[C@@H](c3ccccc3)[C@H]3COc4ccccc4[C@@H]3N2C1=O`, 3420. `Fc1ccc(-n2c(Cc3ccccc3)nnc2SCc2nc(-c3ccc(Cl)cc3)no2)cc1`: the fluorescence intensity is 25000 (active). As for `N#Cc1ccc(-c2ccc3nccn3c2)cc1`, the figure is 3660. With `COC(=O)c1ccc2c(c1)S(=O)(=O)NC2C` (centres undefined), the fluorescence intensity was 5730.

In the case of `COC(=O)c1ccc(NC(=O)c2ccccc2NS(=O)(=O)c2ccccc2)cc1`, the fluorescence intensity is 20200 (active). As to `COc1ccc(S(=O)(=O)NCCCCOc2ccc(Cl)cc2)cc1`, the fluorescence intensity was 3450. Take `O=C(NCc1ccco1)C1CCCN(S(=O)(=O)c2ccccc2)C1` (centres undefined): the fluorescence intensity was 21200 (active). Regarding `CCCNC(=O)CCc1c(C)nc2c(c(C)nn2-c2ccc(C)cc2)c1C`, the fluorescence intensity is 3860. For the compound `COc1cccc(-c2cnc3c(NC(C)=O)cc(-c4cccc(NC(C)=O)c4)cn23)c1`, the fluorescence intensity was 3610. As for `C=CCn1c(CNC(=O)c2ccco2)nnc1SCC(=O)c1ccc(OC)cc1`, the figure is 3770; as for `NCCCNC(=S)NCCCN(Cc1ccc(Cl)cc1)c1ccc(Br)cn1`, 3820. For `COC(=O)C1=C(N)Oc2c(oc(CO)cc2=O)C1c1c(F)cccc1Cl` (centres undefined) the value was 3610; for `O=c1c2ccccc2ncn1/N=C/c1ccccc1`, 3940. On to `COc1ccccc1CSc1ncc(-c2ccc([N+](=O)[O-])cc2)[nH]1`, for which the fluorescence intensity is 2560. In the case of `CC(C)C[C@@H]1COc2cc(N3CCC[C@@H]3CO)ccc2S(=O)(=O)N1`, the fluorescence intensity is 6270. For `N#Cc1ccc(-c2ccc(Cl)cc2)nc1Oc1ccc(F)cc1` the value was 9640. As for `Cc1ccc(F)c(S(=O)(=O)NC(=O)C2(C)CCN2C(=O)CCc2cccs2)c1` (centres undefined), the figure is 3440; as for `COc1ccc(NC(=O)C(Br)C(C)C)cc1` (centres undefined), 3200. Consider `Cc1ccc(CNC(=O)C2CCN(S(=O)(=O)c3ccc4nc5c(c(C(=O)O)c4c3)CC(C)CC5)CC2)cc1` (centres undefined), for which the fluorescence intensity was 5690. `Cc1ccc(CNC(=O)Nc2nnc([C@H]3C[C@H](O)[C@@H](CO)O3)s2)cc1`: the fluorescence intensity is 2810. For `CC1(C)Oc2ccc3ccc(=O)oc3c2/C(=C/NCCO)C1=O`, the fluorescence intensity was 2160.

As to `CCc1ccc(-c2nnn(Cc3nc4ccccc4s3)n2)cc1`, the fluorescence intensity was 22800 (active). With `COc1ccc(OC(C)C(=O)Nc2cccnc2)cc1` (centres undefined), the fluorescence intensity is 23000 (active). `Nc1nc(CSc2nnnn2-c2ccccc2)nc(Nc2ccccc2)n1`: the fluorescence intensity is 4030. Consider `O=C(Cc1ccc(-n2c(=O)[nH]c3ccccc3c2=O)cc1)N1CCN(c2cccc(Cl)c2)CC1`, for which the fluorescence intensity is 22000 (active). With `COc1ccc(Cl)cc1NC(=O)CN(C)C(=O)c1ccc2n[nH]nc2c1`, the fluorescence intensity was 7700.
